Vc quorum ag-1 – quorum light induction in luxS cqsA deficient V. cholerae | 350,000 tested, 0.16% active | V. cholerae BH1578 lux reporter, luminescence, 6 h | activation, % at 18.7 µM; in the data active means activation mostly above about 9.7%, no sharp cut-off; inconclusive means no clear call, values can overlap the other calls; inactive means mostly below about 3.7%
Mtb betalactam – beta-lactam sensitization of Mtb H37Rv; M. tuberculosis H37Rv growth with meropenem, percent inhibition; inhibition, % at 25 µM; 330,000 tested, 0.27% active; AID 434955;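 further: growth measured after seven days incubation then overnight dye step; 0% = bacteria only wells and 100% = bacteria with antibiotic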
Rv3671c inh – Rv3671c (M. tuberculosis) protease inhibition; P9WHR9; inhibition, % at 5.96 µM; 320,000 tested, 0.048% active; AID 2606; in the data active means inhibition above about 38%;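 further: extracellular domain of Rv3671c used as enzyme; 0% = enzyme with DMSO and 100% = no enzyme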
FadD28 binding – inhibitors of Mycobacterium tuberculosis FadD28 bisubstrate binding | FadD28 bisubstrate probe binding, fluorescence polarization | inhibition, % at 12.5 µM | 360,000 tested, 0.22% active | AID 588549; in the data active means inhibition above about 8.5%, passing the limit was not always enough; inconclusive means no clear call, values can overlap the other calls
PrP 5UTR inh – suppresses PrP 5' UTR mRNA reporter expression. cell-based PrP 5' UTR mRNA reporter, plate reader. inhibition, % (test concentration not listed). 340,000 tested, 0.35% active. AID 488862; in the data active means inhibition above about 52%; further: 0 = median of the neutral control wells
Mtb UGM inh – inhibitors of M. tuberculosis UDP-galactopyranose mutase | P9WIQ1 | purified UGM, fluorescence polarization probe displacement | inhibition, % at 10 µM | 320,000 tested, 0.06% active | AID 504406; in the data active means inhibition above about 10%, passing the limit was not always enough; inconclusive means no clear call, values can overlap the other calls
Target sequence (P9WIQ1 whole entry, looked up): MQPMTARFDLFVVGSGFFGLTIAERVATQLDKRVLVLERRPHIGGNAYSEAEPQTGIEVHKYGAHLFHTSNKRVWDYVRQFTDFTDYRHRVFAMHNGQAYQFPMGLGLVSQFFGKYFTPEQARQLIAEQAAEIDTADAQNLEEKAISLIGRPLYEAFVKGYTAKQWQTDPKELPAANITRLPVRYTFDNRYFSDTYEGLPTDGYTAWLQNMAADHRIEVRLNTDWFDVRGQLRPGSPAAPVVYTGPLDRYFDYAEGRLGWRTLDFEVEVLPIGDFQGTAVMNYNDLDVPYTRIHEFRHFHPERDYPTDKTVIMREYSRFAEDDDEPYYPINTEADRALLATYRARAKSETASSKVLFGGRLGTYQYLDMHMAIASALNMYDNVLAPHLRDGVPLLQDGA
Vc quorum ag-2 – inducers of V. cholerae quorum light production without autoinducers | shares compounds with Vc quorum ag-1 | V. cholerae BH1578 lux reporter, luminescence, 6 h | activation, % at 50 µM | 620 tested, under 10 active | AID 602243
HeLa tox – HeLa cell viability loss at 24 h; 25 tested, under 10 active; CellTiter-Glo ATP luminescence; shares compounds with Vc quorum ag-1; activity change, negative = cytotoxicity, % at 35 µM;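 active means signal drop with fitted half-maximal concentration at or below twice the highest valid dose; inconclusive means flat curve with 30 to 70% loss, or poor fit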
* marks the source's active call; other numbers are inactive results; i = inactive; ? = inconclusive; . = no result shown; + = active, no number. Most compounds without a hit are left out; they make up all but 0.76% or so of the library. Unless noted, how the calls were made is not given here.

SMILES | Vc quorum ag-1 | Mtb betalactam | Rv3671c inh | FadD28 binding | PrP 5UTR inh | Mtb UGM inh | Vc quorum ag-2 | others
CCN(CC)c1ccc(C=C2C(=O)OC3(CCCCC3)OC2=O)cc1 | i | 0 | -42 | -3 | -11 | 0 | .
CC(C)c1ccc(C(=O)OCC(=O)NC2CCCC2)cc1 | + | 0 | -5 | -1 | -2 | 1 | i
CCn1c(P(C)(=O)O)nc2cc(NC(=O)c3ccccc3Cl)ccc21 | 0 | -7 | -10 | 1 | -21 | 0 | .
CCCc1cc(=O)n2[nH]cc(-c3ccc(Cl)cc3)c2n1 | 41* | 98 | . | -1 | -13 | -4 | 0
Cc1ccccc1/C=N/Nc1nc2ccccc2[nH]1 | 0 | 65 | 8 | 1 | -44 | 0 | .
O=C(NCc1ccco1)C1CCCN1C(=O)Nc1ccccc1[N+](=O)[O-] (stereo not drawn) | i | -2 | -2 | 0 | -14 | -1 | .
Cc1cccc(N2CCN(S(=O)(=O)c3c(C)nc4scc(C)n4c3=O)CC2)c1C | 0 | 19 | -2 | 1 | -8 | -1 | .
COc1ccc(CNC(=O)/C=C/c2ccc(OCCCF)cc2)cc1 | i | -2 | 2 | 0 | -15 | 1 | .
CCOC(=O)CC1C(=O)NCCN1C(=O)c1cccc(C(F)(F)F)c1 (stereo not drawn) | 17* | 1 | -3 | 1 | -21 | -1 | 1
O=C(CC1NC(=O)NC1=O)Nc1ccc(Cl)cc1 (stereo not drawn) | 7 | -3 | 5 | 0 | -28 | 0 | 0
CCOc1ccc2oc(C(=O)NCC(C)(C)CN(C)C)c(C)c2c1 | i | -7 | -9 | -1 | -14 | -2 | .
O=C1Cc2cccc(=O)c(O)c2C(=O)O1 | i | . | . | -3 | . | . | .
CCN(C(=S)Nc1ccc(C(C)=O)cc1)C1CCCCC1 | i | -6 | 5 | 0 | -37 | -1 | .
CC(=O)Nc1ccc(Nc2nc(C)nc3c2oc2ccccc23)cc1 | 17* | 4 | -3 | -2 | -11 | 0 | 12
CCOc1ccc(Nc2ccc3nonc3c2[N+](=O)[O-])cc1 | + | 56 | 6 | 0 | 3 | 1 | i | HeLa tox=17
Cc1ccc(CC(=O)NC2CCCC2)cc1 | . | . | . | . | . | . | . | HeLa tox=-5
N/C(=N\OC(=O)c1ccccc1Cl)c1ccncc1 | 0 | -5 | -13 | -3 | -79 | -1 | .
OC[C@@H]1CN(Cc2ccc3c(c2)OCO3)C[C@H](n2cnc3c(NC4CC4)ncnc32)O1 | -1 | . | . | -5 | . | . | .
OCCN1CCN(CC(O)COc2ccc(Cl)cc2)CC1 (stereo not drawn) | 17* | -5 | -1 | 0 | 2 | -4 | 0
COCc1nnc(NC(=O)c2ccccc2Oc2ccccc2)s1 | i | -2 | 6 | -1 | -7 | -1 | .
COc1ccc(OCCOC(=O)CCS(=O)(=O)c2ccc(C)cc2)cc1 | 12 | 3 | -7 | 0 | -12 | -2 | 0
CCCNC(=O)NC(=O)COC(=O)c1cccc(NS(=O)(=O)c2ccc(F)c(F)c2)c1 | 0 | 0 | 12 | -2 | -17 | -5 | .
Cc1cc(OCC(=O)NC2CCN(Cc3ccccc3)CC2)c2c(C)cc(=O)oc2c1 | 0 | -1 | -12 | -1 | -9 | -1 | .
Nc1ccc2nc(-c3cccc(-c4nc5ccc(N)cc5[nH]4)n3)[nH]c2c1 | i | 4 | 1 | -2 | -23 | -3 | .
CCOc1ccc2nc(SCC(=O)NC(=O)NCc3ccco3)[nH]c2c1 | 32* | -8 | -2 | -1 | -32 | 3 | 0
Cc1ccc2cc3c(NC(=O)c4ccco4)nn(C)c3nc2c1 | . | 11 | -4 | -1 | -24 | -1 | . | HeLa tox=-1
CCOC(=O)c1cnc(SCC(=O)OCC(=O)NC2CCS(=O)(=O)C2)nc1N (stereo not drawn) | 32* | -9 | 16 | 0 | -11 | 1 | 1
O=C(c1cc(-c2cccs2)nc2ccccc12)N1CCN(c2ccccc2)CC1 | 0 | 24 | 7 | -3 | -22 | -1 | .
CC1=C/C(=C\c2ccc(Br)o2)C(=O)O1 | 0 | -1 | -2 | -1 | -12 | 3 | .

From PubChem BioAssay
